The values below come from PubChem BioAssay (NCATS).

Values joined by “and” are separate entries in the source; they are usually repeats but may differ in a detail not shown here. Identical values can stand only once. Results filed as inconclusive are left out. The source holds several records for some structures; these can differ, active in one and inactive in another. Active and inactive are the calls of the source. The call rests on the fitted dose curve; in most records, active means well fitted curve in the direction sought with a large enough effect; inconclusive means small, poorly fitted or top-dose-only effect, or another doubt; inactive means no such curve, though single readings can be large; an effect the other way counts as inactive or inconclusive.

For one experiment, the system named is TAB113. The experiment in a line: qHTS profiling for inhibitors of Plasmodium falciparum proliferation (AID 504749). Further: nearly all actives have a fitted effect of over 60% in size. Conditions: P. falciparum in erythrocytes, SYBR Green DNA, 72 h; series mostly up to 28.7 µM. The gist of the method: (§1)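 P. falciparum-infected erythrocytes (0.3% parasitemia, 2.5% hematocrit) incubated with compound 72 h at 37 C, 5% CO2. Parasite DNA detected by SYBR Green after lysis, overnight at room temperature; normalised to 0.29 uM artemisinin and DMSO.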
(In general: qHTS replaces the single test concentration by a dilution series.)

The subject of a further experiment is TAB165. The description is as above. Conditions: P. falciparum in erythrocytes, SYBR Green DNA, 72 h; series mostly up to 28.7 µM. The gist of the method: as §1
Another experiment relates to W2. The experiment is described as above. The conditions noted are these: P. falciparum in erythrocytes, SYBR Green DNA, 72 h; series mostly up to 28.7 µM. Put shortly:
as §1

Another experiment relates to HEK293. Kind of experiment: Cytotoxic Profiling of Annotated Libraries Using Quantitative High-Throughput Screening (AID 1296008). Further: nearly all actives have a fitted effect of over 60% in size. On max response: on the % scale 0 is the no-effect control and ±100 the full control effect. Conditions: Five cell lines viability, CellTiter-Glo ATP luminescence, 48-72 h; max response: stronger effect = lower value. Put shortly: (§2)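 Cells exposed to compounds for 48 or 72 hr at 37 degrees Celsius. Viability read as ATP-coupled luminescence with CellTiter-Glo after 10 min at room temperature.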
In general terms: In ATP-based viability assays light output follows the ATP content of the culture.

Another experiment deals with KB-3-1. The description is as above. The conditions noted are these: Five cell lines viability, CellTiter-Glo ATP luminescence, 48-72 h; max response: stronger effect = lower value. Put shortly: as §2
Another experiment deals with MCC-13. The experiment in a line: qHTS assay to identify novel small-molecules to repurpose for Merkel cell carcinoma treatment (AID 1296009). Further: nearly all actives have a fitted effect of over 60% in size. The conditions noted are these: MCC and control cell lines, CellTiter-Glo viability, 72 h; series mostly up to 46 µM. Put shortly: (§3)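 Cells were treated for 72 hr at 37 degree celsius with compounds in 8- or 11-point dose response. Viability was read by CellTiter-Glo luminescence, normalized to no-cell (cytotoxicity) and DMSO controls.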

The next experiment deals with MKL-1. The experiment is described as above. Conditions: MCC and control cell lines, CellTiter-Glo viability, 72 h; series mostly up to 46 µM. The gist of the method:
as §3

Another experiment relates to MKL-2. The experiment is described as above. Conditions: MCC and control cell lines, CellTiter-Glo viability, 72 h; series mostly up to 46 µM. Put shortly:
as §3

The subject of a further experiment is UISO. The description is as above. The conditions noted are these: MCC and control cell lines, CellTiter-Glo viability, 72 h; series mostly up to 46 µM. Put shortly: as §3
The next experiment has as its system WaGa. The description is as above. Conditions: MCC and control cell lines, CellTiter-Glo viability, 72 h; series mostly up to 46 µM. Put shortly: as §3
The test system of the next experiment is CASKI. The experiment in a line: Primary qHTS to identify gynecologic anti-cancer compounds using libraries of approved drugs and bioactive compounds (AID 1345084). Further: nearly all actives have a fitted effect of over 55% in size. Conditions: Gynecologic cancer cell panel viability, ATPlite luminescence, 48 h; series mostly up to 57.5 µM. Put shortly: (§4)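 Cells, 1,000 per well, were allowed to settle for 16 h at 37 C before compound addition. Five concentrations were tested for 48 h, and viability was read by ATPlite luminescence after 15 min at room temperature.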

Experiment [1] concerns HaCat. Kind of experiment: Cytotoxic Profiling of Annotated Libraries Using Quantitative High-Throughput Screening (AID 1296008). Further: nearly all actives have a fitted effect of over 60% in size. On max response: on the % scale 0 is the no-effect control and ±100 the full control effect. The conditions noted are these: Five cell lines viability, CellTiter-Glo ATP luminescence, 48-72 h; max response: stronger effect = lower value. Put shortly: as §2
A further experiment has as its system NIH3T3. Described as above. Conditions: Five cell lines viability, CellTiter-Glo ATP luminescence, 48-72 h; max response: stronger effect = lower value. The gist of the method: as §2
The subject of the next experiment is C33A. Kind of experiment: Primary qHTS to identify gynecologic anti-cancer compounds using libraries of approved drugs and bioactive compounds (AID 1345084). Further: nearly all actives have a fitted effect of over 55% in size. Conditions: Gynecologic cancer cell panel viability, ATPlite luminescence, 48 h; series mostly up to 57.5 µM. The gist of the method:
as §4

The test system of the next experiment is CRL-7250. The experiment in a line: Cytotoxic Profiling of Annotated Libraries Using Quantitative High-Throughput Screening (AID 1296008). Further: nearly all actives have a fitted effect of over 60% in size. On max response: on the % scale 0 is the no-effect control and ±100 the full control effect. Conditions: Five cell lines viability, CellTiter-Glo ATP luminescence, 48-72 h; max response: stronger effect = lower value. Put shortly: as §2
For the next experiment, the system named is MCC-26. Kind of experiment: qHTS assay to identify novel small-molecules to repurpose for Merkel cell carcinoma treatment (AID 1296009). Further: nearly all actives have a fitted effect of over 60% in size. The conditions noted are these: MCC and control cell lines, CellTiter-Glo viability, 72 h; series mostly up to 46 µM. The gist of the method: as §3
The next experiment has as its system CAOV3. Kind of experiment: Primary qHTS to identify gynecologic anti-cancer compounds using libraries of approved drugs and bioactive compounds (AID 1345084). Further: nearly all actives have a fitted effect of over 55% in size. The conditions noted are these: Gynecologic cancer cell panel viability, ATPlite luminescence, 48 h; series mostly up to 57.5 µM. The gist of the method: as §4
Experiment [2] concerns HACAT. Kind of experiment: qHTS assay to identify novel small-molecules to repurpose for Merkel cell carcinoma treatment (AID 1296009). Further: nearly all actives have a fitted effect of over 60% in size. The conditions noted are these: MCC and control cell lines, CellTiter-Glo viability, 72 h; at 44.8 µM (top of the series) unless noted. The gist of the method:
as §3
Potency means the concentration at half of the fitted maximal effect.

Turning to `NC(=NCCCCCCN=C(N)/N=C(\N)Nc1ccc(Cl)cc1)/N=C(\N)Nc1ccc(Cl)cc1`, the Potency was 2 µM (active) in the experiment with TAB113; 794 nM (active) in the experiment on TAB165; 849 nM (active) in the experiment with W2; 7.5 µM (active) and 7.31 µM (active) with HEK293; 8.2 µM (active) in the experiment with KB-3-1; 26.6 µM (active) in the experiment on MCC-13. Besides, the Potency with MKL-1 was 6.68 µM (active); in the experiment with MKL-2 it was 2.99 µM (active); in the experiment with UISO, 9.44 µM (active); in the experiment on WaGa, 8.41 µM (active). The Potency entry in the experiment on CASKI is “inactive”.

Regarding `OC[C@H]1O[C@@H](n2cnc3c(=S)nc[nH]c32)[C@H](O)[C@@H]1O`, the Potency was 4.73 µM (active) with HEK293; 2.99 µM (active) in the experiment with HaCat [1]; 1.88 µM (active) with NIH3T3; 2.11 µM (active) in the experiment with MCC-13; 0.237 µM (active) with WaGa; 7.94 µM (active) with C33A. The Potency in the experiment on CASKI was 2.24 µM (active). Besides, the Potency entry in the experiment on MKL-2 is “inactive”.

As to `COc1cc(-c2ccc(=O)[nH]n2)ccc1OC(F)F`, the Potency in the experiment on TAB113 was 0.0355 µM (active); in the experiment with TAB165, 282 nM (active); with CRL-7250, 1.19 µM (active). In addition, the max response in the experiment with NIH3T3 was -9.32% (inactive). Moreover, the Potency result in the experiment with MCC-13, in the experiment with MCC-26, in the experiment on MKL-1, in the experiment with MKL-2, in the experiment on WaGa and in the experiment on C33A was “inactive” each time. The Potency result in the experiment with CASKI is “inactive”.

Consider `C[C@@H](CN(C)C)CN1c2ccccc2Sc2ccccc21`, for which the Potency entry in the experiment with TAB113, in the experiment on TAB165, in the experiment on MCC-13, with MCC-26, in the experiment on UISO and in the experiment with WaGa was “inactive” throughout. Also, the Potency result with C33A, in the experiment with CAOV3 and with CASKI was “inactive” in each case. Also, the results for the max response with HaCat [1], in the experiment on KB-3-1 and in the experiment with NIH3T3 were -0.198% (inactive), -9.85% (inactive) and -1.51% (inactive), respectively. Further, the Potency in the experiment with MKL-2 is 23.7 µM (active).

For `CCCCOc1ccc(C(=O)CCN2CCCCC2)cc1`, the Potency result in the experiment on TAB113, in the experiment with TAB165, with MCC-13, in the experiment on MCC-26, in the experiment with C33A and with CASKI was “inactive” throughout. Moreover, the compound was classed as inactive in the experiment with HaCat [1] and in the experiment on HACAT [2]. The max response with KB-3-1 was 0.445% (inactive); in the experiment with NIH3T3, -2.83% (inactive). The values for the Potency in the experiment with MKL-1, with MKL-2 and with WaGa were 9.44 µM (active), 2.66 µM (active) and 23.7 µM (active), respectively.

Take `CC(C)(C)CC(C)(C)c1ccc(OCCOCC[N+](C)(C)Cc2ccccc2)cc1`: the Potency in the experiment with TAB113 was 3.55 µM (active); in the experiment with TAB165, 3160 nM (active); in the experiment on W2, 1200 nM (active); in the experiment on HEK293, 6.68 µM (active) and 8.2 µM (active); in the experiment with KB-3-1, 20.6 µM (active); in the experiment on MKL-1 it was 1.06 µM (active). The Potency with MKL-2 is 0.944 µM (active); in the experiment on UISO, 8.41 µM (active); in the experiment with WaGa it was 1.5 µM (active); with CAOV3, 25.1 µM (active) and inactive; in the experiment on CASKI it was 10 µM (active). Further, the max response with NIH3T3 is -27.5% (inactive). The Potency entry in the experiment on MCC-13 was “inactive”.

As to `C[C@]12CCC(=O)C=C1[C@@H]1C[C@@H]1[C@H]1[C@@H]3[C@@H]4C[C@@H]4[C@@]4(CCC(=O)O4)[C@@]3(C)CC[C@@H]12`, the compound was classed as inactive in the experiment on CRL-7250. For the same compound, the max response is -9.08% (inactive) with HaCat [1] and -5.26% (inactive) in the experiment on NIH3T3. Moreover, the Potency entry in the experiment on MCC-13, in the experiment with MKL-1, in the experiment on MKL-2 and in the experiment on CASKI was “inactive” each time.
